# Results reported in PubChem BioAssay (EPA / NIEHS).
# Values joined by “and” are separate entries in the source; they are usually repeats but may differ in a detail not shown here. Equal values may be shown once. Some compounds were tested as several samples or in several runs, with calls that do not always agree. Active and inactive are the calls of the source. Rule for the calls: active = hit-call score of the fitted dose curve at least 0.9, where 1 is the maximum; inactive = score below 0.9.
# Columns and labels:
# Settings in all cases: mRNA level, 48 h; actives raise or lower the signal
# CYP2C8 (gene 1558) = test: LTEA_HepaRG_CYP2C8: Life Technologies and Expression Analysis (LTEA) Assay for CYP2C8 using HepaRG (AID 2283483)
# Summary of the method: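 Differentiated human HepaRG cells were exposed for 48 h in serum-free induction medium to eight half-log concentrations up to 100 uM in 0.5% DMSO, in duplicate. CYP2C8 mRNA was measured by TaqMan qRT-PCR, normalized to ACTB, GAPDH and POLR2A, and fitted bidirectionally against DMSO.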
# CYP2C9 (gene 1559) = test: LTEA_HepaRG_CYP2C9: Life Technologies and Expression Analysis (LTEA) Assay for CYP2C9 using HepaRG (AID 2283484)
# Summary of the method: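 Differentiated human HepaRG cells were exposed 48 h in serum-free induction medium to eight half-log concentrations up to 100 uM in 0.5% DMSO. CYP2C9 mRNA was measured by qRT-PCR, normalized to ACTB, GAPDH and POLR2A, and fitted bidirectionally against DMSO.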
# CYP2E1 (gene 1571) = test: LTEA_HepaRG_CYP2E1: Life Technologies and Expression Analysis (LTEA) Assay for CYP2E1 using HepaRG (AID 2283485)
# Summary of the method: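 Differentiated HepaRG cells were treated in duplicate for 48 h with chemicals in 0.5% DMSO, from 100 uM downward in half-log dilutions. RNA was then analysed by qRT-PCR for CYP2E1 induction or loss.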
# CYP4A11 (gene 1579) = test: LTEA_HepaRG_CYP4A11: Life Technologies and Expression Analysis (LTEA) Assay for CYP4A11 using HepaRG (AID 2283486)
# Summary of the method: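 Differentiated HepaRG cells, serum-free induction medium, exposed 48 h in duplicate to 8-point half-log series from 100 uM in 0.5% DMSO. CYP4A11 mRNA measured by qRT-PCR, normalized to ACTB, GAPDH, POLR2A; bidirectional fit versus DMSO.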
# [1] = read-out: Cytochrome P450 3A4 (Homo sapiens) (UniProt P08684); test: LTEA_HepaRG_CYP3A4: Life Technologies and Expression Analysis (LTEA) Assay for CYP3A4 using HepaRG (AID 2283487)
# Summary of the method: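 In a human hepatic line (HepaRG), duplicate wells were treated 48 h with up to 100 uM chemical in half-log dilutions. Endpoint: CYP3A4 mRNA induction or loss relative to 0.5% DMSO vehicle, by qRT-PCR.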
# [2] = read-out: DNA damage-inducible transcript 3 (DDIT3), DDIT3 (gene 1649); test: LTEA_HepaRG_DDIT3: Life Technologies and Expression Analysis (LTEA) Assay for DNA damage-inducible transcript 3 (DDIT3) using HepaRG (AID 2283488)
# Summary of the method: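 Changes in DDIT3 transcript, in either direction relative to 0.5% DMSO vehicle, were quantified by TaqMan qRT-PCR after 48 h chemical exposure of HepaRG cells at 8 concentrations, maximum 100 uM.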
# [3] = read-out: Pro-epidermal growth factor (Homo sapiens) (UniProt P01133); test: LTEA_HepaRG_EGF: Life Technologies and Expression Analysis (LTEA) Assay for Epidermal growth factor (EGF) using HepaRG (AID 2283489)
# Summary of the method: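 Differentiated human HepaRG cells, plated 48 h then switched to serum-free induction medium, were exposed for 48 h to test chemicals (8-point half-log series, top 100 uM, 0.5% DMSO). EGF mRNA was quantified by qRT-PCR, normalized to ACTB, GAPDH, POLR2A.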
# [4] = read-out: Early growth response protein 1 (EGR1) transcription factor, EGR1 (gene 1958); test: LTEA_HepaRG_EGR1: Life Technologies and Expression Analysis (LTEA) Assay for Early growth response protein 1 (EGR1) transcription factor using HepaRG (AID 2283490)
# Summary of the method: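 Differentiated human HepaRG cells in serum-free induction medium were exposed in duplicate for 48 h to eight concentrations (top 100 uM, half-log steps) in 0.5% DMSO. EGR1 mRNA was quantified by qRT-PCR, normalized to ACTB, GAPDH and POLR2A, and fitted bidirectionally versus DMSO.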
# [5] = read-out: Ezrin (EZR), EZR (gene 7430); test: LTEA_HepaRG_EZR: Life Technologies and Expression Analysis (LTEA) Assay for Ezrin (EZR) using HepaRG (AID 2283491)
# Summary of the method: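 Gain or loss of EZR mRNA is scored relative to 0.5% DMSO in human HepaRG cultures treated 48 h with test chemicals in duplicate, eight half-log concentrations from 100 uM.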
# [6] = read-out: Cytochrome P450 3A7 (Homo sapiens) (UniProt P24462); test: LTEA_HepaRG_CYP3A7: Life Technologies and Expression Analysis (LTEA) Assay for CYP3A7 using HepaRG (AID 2283492)
# Summary of the method: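 HepaRG cells plated 48 h, then dosed in serum-free induction medium for 48 h at 8 concentrations (top 100 uM, half-log steps, 0.5% DMSO). CYP3A7 mRNA by qRT-PCR, normalised to ACTB/GAPDH/POLR2A; bidirectional fit versus DMSO.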
# Chain of Cytochrome P450 3A4 (Homo sapiens) (P08684 whole entry, looked up): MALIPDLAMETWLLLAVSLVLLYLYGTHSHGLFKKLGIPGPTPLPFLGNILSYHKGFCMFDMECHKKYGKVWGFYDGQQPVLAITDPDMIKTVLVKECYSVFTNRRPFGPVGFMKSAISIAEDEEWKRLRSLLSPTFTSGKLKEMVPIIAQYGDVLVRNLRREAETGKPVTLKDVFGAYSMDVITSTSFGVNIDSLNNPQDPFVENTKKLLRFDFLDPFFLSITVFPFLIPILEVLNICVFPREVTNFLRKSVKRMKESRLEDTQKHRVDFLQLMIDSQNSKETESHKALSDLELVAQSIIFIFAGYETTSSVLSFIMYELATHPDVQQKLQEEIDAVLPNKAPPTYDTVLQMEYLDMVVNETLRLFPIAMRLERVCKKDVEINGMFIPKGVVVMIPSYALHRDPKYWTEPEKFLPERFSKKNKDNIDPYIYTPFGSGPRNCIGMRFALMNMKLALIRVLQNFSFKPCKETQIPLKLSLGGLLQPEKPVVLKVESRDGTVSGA
# Chain of Cytochrome P450 3A7 (Homo sapiens) (P24462 whole entry, looked up): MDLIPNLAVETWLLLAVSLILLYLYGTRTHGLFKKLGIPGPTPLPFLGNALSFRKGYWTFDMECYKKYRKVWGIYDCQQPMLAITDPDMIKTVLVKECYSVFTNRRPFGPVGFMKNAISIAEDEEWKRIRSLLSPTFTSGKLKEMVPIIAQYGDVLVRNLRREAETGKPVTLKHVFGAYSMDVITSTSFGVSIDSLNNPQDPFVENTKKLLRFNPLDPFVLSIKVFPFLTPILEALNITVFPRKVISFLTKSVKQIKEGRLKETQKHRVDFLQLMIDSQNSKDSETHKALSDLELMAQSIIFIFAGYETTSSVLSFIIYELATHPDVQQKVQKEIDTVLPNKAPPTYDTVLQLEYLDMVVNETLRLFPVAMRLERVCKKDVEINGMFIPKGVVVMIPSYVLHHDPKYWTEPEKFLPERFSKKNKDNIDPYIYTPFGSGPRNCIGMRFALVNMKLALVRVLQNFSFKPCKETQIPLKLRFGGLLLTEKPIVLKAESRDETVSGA
SMILES,outcome (CYP2C8 (gene 1558)),outcome (CYP2C9 (gene 1559)),AC50 (CYP2E1 (gene 1571)),outcome (CYP4A11 (gene 1579)),AC50 [1],outcome [2],outcome [3],outcome [4],outcome [5],AC50 [6],AC50 (CYP2C8 (gene 1558)),AC50 (CYP4A11 (gene 1579)),AC50 [2],AC50 [3],AC50 (CYP2C9 (gene 1559)),outcome (CYP2E1 (gene 1571)),outcome [1],AC50 [4],outcome [6],AC50 [5]
Clc1ccccc1-c1nnc(-c2ccccc2Cl)nn1,inactive,inactive,20.7 µM (active),inactive,9.38 µM (active),inactive,inactive,inactive,inactive,6.87 µM (active),,,,,,,,,,
N#Cc1c(Cl)c(Cl)c(Cl)c(C#N)c1Cl,,inactive,66.1 µM (active),,19 µM (active),,,inactive,inactive,50 µM (active),50 µM (active),50 µM (active),19.1 µM (active),6.66 µM (active),,,,,,
CC(C)(C)C(O)C(Oc1ccc(Cl)cc1)n1cncn1 (configuration not stated),inactive,inactive,25.8 µM (active) and 25.3 µM (active) and 29.5 µM (active),,,inactive,inactive,inactive,inactive,,3.91 µM (active) and 4.21 µM (active),18.1 µM (active) and 13.8 µM (active) and 25.4 µM (active),,,,,,,,
Oc1ccc(Cl)cc1Cc1ccccc1,inactive,inactive,50.5 µM (active),inactive,,inactive,inactive,inactive,inactive,,,81.7 µM (active) and 81.2 µM (active),,,79.2 µM (active),inactive,inactive,50.5 µM (active),inactive,
O=S(=O)(O)C(F)(F)C(F)(F)C(F)(F)C(F)(F)C(F)(F)C(F)(F)C(F)(F)C(F)(F)F,,inactive,61.1 µM (active) [middle of 4 runs],,,,inactive,inactive,inactive,,88.2 µM (active) and 12.1 µM (active) and 87.9 µM (active),,60.1 µM (active) [middle of 4 runs],,80.2 µM (active) and 88.7 µM (active),,inactive,50 µM (active) and 7.35 µM (active),,50 µM (active) and 14.2 µM (active)
ClC1C(Cl)C(Cl)C(Cl)C(Cl)C1Cl (configuration not stated),inactive,inactive,22.3 µM (active) and 5.02 µM (active),inactive,,inactive,inactive,inactive,inactive,,0.418 µM (active),12.6 µM (active),,1.92 µM (active),1.93 µM (active),,,,inactive,
O=C(O)C(F)(F)C(F)(F)C(F)(F)C(F)(F)C(F)(F)C(F)(F)C(F)(F)F,inactive,inactive,,,,inactive,inactive,inactive,inactive,22.1 µM (active) and 9.92 µM (active),12.8 µM (active),12.8 µM (active) and 6.48 µM (active),,,,inactive,inactive,12.1 µM (active),,
O=C(O)COc1ccc(Cl)cc1Cl,,inactive,29.3 µM (active),,,inactive,inactive,inactive,inactive,27.7 µM (active),22 µM (active),38.1 µM (active),,,,,inactive,,,
CCOCN(C(=O)CCl)c1c(C)cccc1CC,,,81.3 µM (active),,,inactive,inactive,inactive,inactive,86.2 µM (active),83.6 µM (active),83.5 µM (active),,,80.2 µM (active),,inactive,,,
O=C(O)CCCOc1ccc(Cl)cc1Cl,,inactive,,,,inactive,inactive,inactive,inactive,,14.6 µM (active),10.1 µM (active),,,,inactive,inactive,,,
CCC(C)(NC(=O)c1cc(Cl)c(C)c(Cl)c1)C(=O)CCl (configuration not stated),,,44 µM (active),,88.2 µM (active),,inactive,inactive,,82.1 µM (active),81.6 µM (active),50.2 µM (active),78.3 µM (active),,79.5 µM (active),,,,,75.7 µM (active)
N#CN,inactive,inactive,,inactive,,inactive,inactive,inactive,inactive,,,,,,,inactive,inactive,,inactive,
CCC(C)Nc1c([N+](=O)[O-])cc(C(C)(C)C)cc1[N+](=O)[O-] (configuration not stated),,inactive,49.3 µM (active),,6.12 µM (active),inactive,,inactive,inactive,,12.6 µM (active),50 µM (active),,10.7 µM (active),,,,,inactive,
O=C1c2ccccc2C(=O)N1SC(Cl)(Cl)Cl,inactive,inactive,,inactive,,inactive,inactive,inactive,inactive,,,,,,,inactive,inactive,,inactive,
Oc1cc(Cl)ccc1Oc1ccc(Cl)cc1Cl,inactive,inactive,92.2 µM (active),inactive,,inactive,inactive,inactive,inactive,,86.4 µM (active),51 µM (active) and 79.3 µM (active),,,93.4 µM (active),inactive,inactive,,inactive,
CCCN(CCOc1c(Cl)cc(Cl)cc1Cl)C(=O)n1ccnc1,,,14.6 µM (active),,36.2 µM (active),,,,,32.4 µM (active),28.4 µM (active),18.2 µM (active),24 µM (active),12.1 µM (active),31.9 µM (active),,,27.9 µM (active),,31.1 µM (active)
CC(C)(C)C(O)/C(=C\c1ccc(Cl)cc1Cl)n1cncn1 (configuration not stated),,inactive,12.9 µM (active),,84.5 µM (active),,inactive,,,,3.88 µM (active),21.9 µM (active),29.4 µM (active),,,,,33.8 µM (active),inactive,86.6 µM (active)
CC1(c2ccc(Oc3ccccc3)cc2)OC(=O)N(Nc2ccccc2)C1=O (configuration not stated),,,5.56 µM (active),,26.2 µM (active),,inactive,,,24.8 µM (active),15.9 µM (active),8.16 µM (active),8.41 µM (active),,17.4 µM (active),,,82.1 µM (active),,4.5 µM (active)
CCC(C)(C)C(=O)OC1=C(c2ccc(Cl)cc2Cl)C(=O)OC12CCCCC2,inactive,inactive,23.1 µM (active),inactive,25 µM (active),inactive,inactive,inactive,inactive,25.5 µM (active),,,,,,,,,,
C#CCN1C(=O)COc2cc(F)c(N3C(=O)C4=C(CCCC4)C3=O)cc21,inactive,inactive,26.1 µM (active),,3.65 µM (active),inactive,inactive,,inactive,0.97 µM (active),,20.5 µM (active),,,,,,12 µM (active),,
CC1(C)C(C=C(Cl)Cl)C1C(=O)OC(C#N)c1ccc(F)c(Oc2ccccc2)c1 (configuration not stated),,,55.3 µM (active),inactive,10.9 µM (active),inactive,,inactive,inactive,,17.1 µM (active),,,61.4 µM (active),14 µM (active),,,,inactive,
CN1CSC(=S)N(C)C1,inactive,inactive,,inactive,,inactive,inactive,inactive,inactive,,,,,,,inactive,inactive,,inactive,
